# PubChem BioAssay (Tox21)
# Unmarked numbers belong to inactive results. Records with an inconclusive call do not appear. A call without a number means that no potency is given here. Calls of active or inactive are those of the source. Unless noted, calls come from the whole dose curve; as a rule, active = well fitted curve in the direction sought with a large enough effect in the repeat runs; inconclusive = weak or mixed curves; inactive = no such curve, though single readings can be large; an effect the other way counts as inactive or inconclusive.
# Columns and labels:
# [1] = qHTS assay to identify small molecule antagonists of the estrogen receptor beta (ER-beta) signaling pathway - cell viability counter screen (AID 1259382);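 note: HEK293T cells carrying ER-beta-UAS-bla reporter stimulated with estradiol; series mostly up to about 92 µM; nearly all actives have a fitted effect of over 55% in size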
# How it was run: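 Luminescent ATP read-out (CellTiter-Glo, 30 min, RT) taken in the same wells as the bla reporter assay. HEK293T ER-beta-UAS-bla cells in 2% charcoal-stripped FBS were exposed to compounds with 1nM E2 for 16 hr at 37C.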
# [2] = biological target: Estrogen receptor (Homo sapiens) (UniProt P03372); assay: qHTS assay to identify small molecule agonists of the estrogen receptor alpha (ER-alpha) signaling pathway in the presence of an antagonist (AID 1259383; calls by dose curve; note: top concentration of the series differs between compounds; nearly all actives have a fitted effect of over 15% in size)
# How it was run: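 Luciferase luminescence (ONE-Glo, 30min at room temperature) measured in VM7Luc4E2 cells after 22hr compound exposure at 15 concentrations, with 10.0nM ICI-182,780 final present; cells express endogenous ER-alpha and carry four EREs upstream of luciferase.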
# [3] = qHTS assay to identify small molecule agonists of the estrogen receptor alpha (ER-alpha) signaling pathway in the presence of an antagonist - cell viability counter screen (AID 1259386);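 note: cells exposed to compounds for 22 h at 37 °C before the viability read; nearly all actives have a fitted effect of over 30% in size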; note: potency is the fitted concentration of half-maximal effect; for activity change, negative = cytotoxicity: series mostly up to about 92 µM
# How it was run: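 Read-out: CellTiter-Fluor fluorescence after 1hr reagent incubation, measured in the same wells as the luciferase readout. VM7Luc4E2 cells were exposed to 15 compound concentrations with 10.0nM ICI-182,780 for 22hr at 37C.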
# [4] = qHTS assay to identify small molecule antagonists of the progesterone receptor (PR) signaling pathway - cell viability counter screen (AID 1346798); note: nearly all actives have a fitted effect of over 50% in size; note: potency is the fitted concentration of half-maximal effect; for activity change, negative = cytotoxicity: series mostly up to about 92 µM
# How it was run: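 CellTiter-Glo luminescence; PR-UAS-bla HEK293T, 3,000 cells/well; compound + R5020, 16 hr, 37C/5% CO2; 30 min RT before read.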
# [5] = qHTS assay to identify small molecule agonists of the progesterone receptor (PR) signaling pathway - cell viability counter screen (AID 1346799; calls by dose curve; note: nearly all actives have a fitted effect of over 45% in size; note: potency is the fitted concentration of half-maximal effect)
# How it was run: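 In parallel with the beta-lactamase readout, cytotoxicity toward PR-UAS-bla HEK293T cells was measured by CellTiter-Glo luminescence following 16 hr compound incubation in 2% charcoal-stripped FBS medium.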
# [6] = biological target: Progesterone receptor (Homo sapiens) (UniProt P06401); assay: qHTS assay to identify small molecule agonists of the progesterone receptor (PR) signaling pathway (AID 1346784; calls by dose curve; note: nearly all actives have a fitted effect of over 30% in size)
# How it was run: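 Fluorescence from LiveBLAzer B/G FRET substrate cleavage (2 hr, RT) reported PR activation in PR-UAS-bla HEK 293T cells treated 16 hr at 37C/5% CO2 with compounds; medium contained 2% charcoal-stripped FBS.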
# [7] = biological target: Progesterone receptor (Homo sapiens) (UniProt P06401); assay: qHTS assay to identify small molecule antagonists of the progesterone receptor (PR) signaling pathway (AID 1346795; active = well fitted inhibition curve with a large enough effect in the signal ratio in the repeat runs, not every such curve was filed as active; the % refers to the signal ratio)
# How it was run: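 Fluorescence intensity measured 2 hr after adding beta-lactamase FRET substrate to PR-UAS-bla HEK293T cells that had been co-treated 16 hr with compound and 1 nM R5020 (final concentration) in 2% charcoal-stripped FBS.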
# [8] = qHTS assay to identify small molecule agonists or antagonists of the thyroid stimulating hormone receptor (TSHR) signaling pathway - wild type cell line counter screen (AID 1259384; calls by dose curve)
# How it was run: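 Wild-type HEK293 cells were plated 18 h at 37 C/5% CO2, pin-dosed with compound plus Ro20-1724 medium, held 30 min at room temperature, then given cAMP-d2 and anti-cAMP-cryptate; fluorescence was read after 1 h. Fifteen concentrations, triplicate.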
# [9] = biological target: Thyrotropin receptor (Homo sapiens) (UniProt P16473); assay: qHTS assay to identify small molecule antagonists of the thyroid stimulating hormone receptor (TSHR) signaling pathway (AID 1259385; calls by dose curve; note: nearly all actives have a fitted effect of over 20% in size)
# How it was run: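 TSHR-HEK293 cells were plated and held 18 h at 37C/5% CO2, then given compound plus Ro20-1724 and stimulated with TSH at 1.5 ng/mL final. After 30 min at room temperature, cAMP was detected with cAMP-d2/anti-cAMP-cryptate (1 h) by fluorescence.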
# Chain of Estrogen receptor (Homo sapiens) (P03372 whole entry, looked up): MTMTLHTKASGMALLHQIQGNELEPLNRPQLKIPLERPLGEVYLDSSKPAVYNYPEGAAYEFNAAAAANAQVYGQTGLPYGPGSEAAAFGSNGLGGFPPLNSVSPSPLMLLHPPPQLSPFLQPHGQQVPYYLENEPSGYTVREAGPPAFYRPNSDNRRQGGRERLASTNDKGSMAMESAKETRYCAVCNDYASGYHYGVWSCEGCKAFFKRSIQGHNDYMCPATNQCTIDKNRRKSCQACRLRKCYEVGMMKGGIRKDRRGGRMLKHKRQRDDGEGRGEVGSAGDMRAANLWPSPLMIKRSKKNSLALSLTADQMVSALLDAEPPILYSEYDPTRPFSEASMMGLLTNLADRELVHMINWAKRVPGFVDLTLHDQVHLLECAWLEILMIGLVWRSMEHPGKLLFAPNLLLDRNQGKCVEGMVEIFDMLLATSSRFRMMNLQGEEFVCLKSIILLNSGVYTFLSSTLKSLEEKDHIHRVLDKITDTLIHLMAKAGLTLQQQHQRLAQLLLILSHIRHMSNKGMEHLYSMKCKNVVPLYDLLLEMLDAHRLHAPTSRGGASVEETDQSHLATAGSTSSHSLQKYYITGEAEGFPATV
# Chain of Progesterone receptor (Homo sapiens) (P06401 whole entry, looked up): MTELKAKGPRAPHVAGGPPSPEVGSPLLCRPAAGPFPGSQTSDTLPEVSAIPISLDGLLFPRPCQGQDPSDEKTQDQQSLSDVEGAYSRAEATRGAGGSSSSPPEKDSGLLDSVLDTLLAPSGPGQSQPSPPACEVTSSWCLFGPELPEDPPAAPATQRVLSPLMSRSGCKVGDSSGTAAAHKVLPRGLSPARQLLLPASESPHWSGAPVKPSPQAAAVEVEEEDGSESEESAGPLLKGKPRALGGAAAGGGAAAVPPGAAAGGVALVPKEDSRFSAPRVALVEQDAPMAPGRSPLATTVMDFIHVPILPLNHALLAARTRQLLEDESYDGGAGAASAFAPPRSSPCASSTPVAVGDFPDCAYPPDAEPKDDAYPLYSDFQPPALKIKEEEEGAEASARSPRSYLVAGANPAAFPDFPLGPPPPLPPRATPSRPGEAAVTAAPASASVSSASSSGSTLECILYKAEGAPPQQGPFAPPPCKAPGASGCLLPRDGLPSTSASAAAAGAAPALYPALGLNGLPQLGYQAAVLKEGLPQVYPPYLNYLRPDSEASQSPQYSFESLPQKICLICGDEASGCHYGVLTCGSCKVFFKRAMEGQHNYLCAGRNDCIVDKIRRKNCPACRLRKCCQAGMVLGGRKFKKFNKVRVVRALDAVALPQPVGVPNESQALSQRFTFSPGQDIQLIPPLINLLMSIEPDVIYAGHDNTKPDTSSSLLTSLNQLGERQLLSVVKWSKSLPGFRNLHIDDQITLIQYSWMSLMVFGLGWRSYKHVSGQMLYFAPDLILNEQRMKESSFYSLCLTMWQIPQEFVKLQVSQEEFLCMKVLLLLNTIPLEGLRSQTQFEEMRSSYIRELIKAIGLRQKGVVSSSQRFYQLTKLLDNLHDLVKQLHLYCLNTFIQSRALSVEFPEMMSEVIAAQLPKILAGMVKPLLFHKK
# Chain of Thyrotropin receptor (Homo sapiens) (P16473 whole entry, looked up): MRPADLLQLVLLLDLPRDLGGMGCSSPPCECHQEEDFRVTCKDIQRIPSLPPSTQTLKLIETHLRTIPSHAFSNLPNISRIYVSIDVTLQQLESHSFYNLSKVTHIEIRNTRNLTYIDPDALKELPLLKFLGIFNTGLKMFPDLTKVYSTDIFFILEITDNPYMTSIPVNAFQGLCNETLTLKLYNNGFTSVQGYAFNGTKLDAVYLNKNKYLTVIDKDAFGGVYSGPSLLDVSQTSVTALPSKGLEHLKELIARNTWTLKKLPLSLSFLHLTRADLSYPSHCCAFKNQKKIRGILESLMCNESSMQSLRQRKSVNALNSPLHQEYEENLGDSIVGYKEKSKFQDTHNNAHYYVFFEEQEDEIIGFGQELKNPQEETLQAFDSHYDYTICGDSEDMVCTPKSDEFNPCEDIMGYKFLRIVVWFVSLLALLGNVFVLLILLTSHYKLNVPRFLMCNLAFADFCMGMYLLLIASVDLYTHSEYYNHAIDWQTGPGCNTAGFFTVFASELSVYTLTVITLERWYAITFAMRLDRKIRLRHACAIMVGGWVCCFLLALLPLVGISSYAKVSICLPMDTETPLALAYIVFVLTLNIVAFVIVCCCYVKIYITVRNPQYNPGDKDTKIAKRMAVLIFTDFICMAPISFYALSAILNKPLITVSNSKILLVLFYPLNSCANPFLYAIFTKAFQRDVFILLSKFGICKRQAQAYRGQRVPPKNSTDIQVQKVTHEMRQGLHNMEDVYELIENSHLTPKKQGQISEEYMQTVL
compound,measurement,setting,value
O=C(Nc1cccc(C2=NCCN2)c1)Nc1cccc(C2=NCCN2)c1,"activity change, negative = cytotoxicity",[1],-2.3% [at 19 µM]
same,activation,[2],0.321% [at 19 µM]
same,"activity change, negative = cytotoxicity",[3],1.98% [at 19 µM]
same,"activity change, negative = cytotoxicity",[4],21% [at 18.9 µM]
same,"activity change, negative = cytotoxicity",[5],7.7% [at 19 µM]
C=CCOc1c(Br)cc(Br)cc1Br,outcome,[1],inactive
same,outcome,[2],inactive
same,Potency,[3],inactive
same,Potency,[6],inactive
same,Potency,[4],inactive
same,Potency,[5],inactive
CC1=NN(c2ccc(S(=O)(=O)O)cc2)C(=O)C1N=Nc1ccccc1 (configuration not stated),outcome,[1],inactive
same,outcome,[2],inactive
same,Potency,[3],30.6 µM (active)
same,Potency,[6],inactive
same,Potency,[7],inactive
same,Potency,[4],inactive
same,Potency,[5],inactive
Cc1ccc(C(=O)C(=O)O)cc1C,outcome,[1],inactive
same,outcome,[2],inactive
same,Potency,[3],inactive
same,Potency,[6],inactive
same,Potency,[7],inactive
same,Potency,[4],inactive
same,Potency,[5],inactive
OC[C@@H](O)[C@H](O)[C@@H](O)[C@@H](O)CO,outcome,[1],inactive
same,outcome,[2],inactive
same,Potency,[3],inactive
same,Potency,[4],inactive
same,Potency,[5],inactive
Cc1cccc(C(=O)O)c1[N+](=O)[O-],outcome,[1],inactive
same,outcome,[2],inactive
same,Potency,[3],inactive
same,Potency,[6],inactive
same,Potency,[7],inactive
same,Potency,[4],inactive
same,Potency,[5],inactive
CC(C)(C)NCCO,outcome,[1],inactive
same,outcome,[2],inactive
same,Potency,[3],inactive
same,Potency,[6],inactive
same,Potency,[4],30.6 µM (active)
same,Potency,[5],48.6 µM (active)
COc1cc(C=O)ccc1OC(=O)C(C)C,outcome,[1],inactive
same,outcome,[8],inactive
same,outcome,[9],inactive
same,Potency,[3],inactive
same,Potency,[6],inactive
same,Potency,[7],inactive
same,Potency,[4],inactive
same,Potency,[5],inactive
NS(=O)(=O)c1cc2c(cc1Cl)NC(CC1CCCC1)NS2(=O)=O (configuration not stated),outcome,[1],inactive
same,outcome,[8],inactive
same,outcome,[9],inactive
same,Potency,[3],inactive
same,Potency,[6],inactive
same,Potency,[7],inactive
same,Potency,[4],inactive
same,Potency,[5],inactive
CCCCCCCCCCCCC1CO1 (configuration not stated),outcome,[1],inactive
same,outcome,[2],inactive
same,Potency,[3],inactive
same,Potency,[7],inactive
same,Potency,[4],inactive
CCC(O)C(C)(C)C (configuration not stated),outcome,[1],inactive
same,outcome,[2],inactive
same,Potency,[3],inactive
same,Potency,[6],inactive
same,Potency,[7],inactive
same,Potency,[4],inactive
same,Potency,[5],inactive
COc1cc2c(Nc3ccc(Br)cc3F)ncnc2cc1OCC1CCN(C)CC1,outcome,[1],inactive
same,outcome,[2],inactive
same,Potency,[3],inactive
same,Potency,[7],inactive
same,Potency,[4],inactive
same,Potency,[5],inactive
CCCO,outcome,[1],inactive
same,outcome,[2],inactive
same,Potency,[3],inactive
same,Potency,[7],inactive
same,Potency,[5],inactive
